Source: PubChem BioAssay (EPA / NIEHS)
Inconclusive results are not listed. Activity calls are given as the source filed them. How the source made its calls, unless noted: active means hit-call score of the fitted dose curve at least 0.9, where 1 is the maximum; inactive means score below 0.9.

Tests used:
[1] = CCTE_Shafer_MEA_acute_AB: CCTE's Alamar Blue Assay for Cytotoxicity in the Neural Acute Assay, Shafer Lab (AID 2284069; active means hit-call score of the fitted dose curve at least 0.9, where 1 is the maximum;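 further: active compounds lower the viability signal compared with DMSO wells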)
Procedure, shortened: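 Resazurin reduction (CellTiter Blue, 1:6 in fresh medium) read at ex 544/em 590 nm marks viability loss relative to DMSO. Cells: primary rat cortical neuron networks on microelectrode arrays, treated after baseline recording at 13 or 15 days in vitro.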

[2] = CCTE_Shafer_MEA_dev_burst_rate: CCTE's Neural Network Formation Assay for Burst Rate, Shafer Lab (AID 2284042)
Procedure, shortened: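 Exposure ran continuously over 12 days of network development in rat cortical cultures, with compound refreshed during full media changes on DIV 5 and 9. Single-electrode bursts per recording time, well-mean over active electrodes, trapezoidal AUC across days 5–12, fitted downward relative to DMSO.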

[3] = CCTE_Shafer_MEA_dev_per_burst_interspike_interval: CCTE's Neural Network Formation Assay for Burst Interspike Interval, Shafer Lab (AID 2284044);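 further: mean spike spacing inside bursts as AUC over recordings on days 5 7 9 12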
Procedure, shortened: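 Neurons from rat cortex plated onto PEI-coated MEA wells with laminin […] at 1.5 x 10^5 cells/well, then treated from day 0. Media and compound fully replaced on DIV 5 and 9. Extracellular spontaneous firing recorded four times; interspike interval per burst summarised as AUC.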

[4] = CCTE_Shafer_MEA_dev_burst_duration_mean: CCTE's Neural Network Formation Assay for Mean Burst Duration, Shafer Lab (AID 2284045)
Procedure, shortened: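 Rat cortical cultures, 1.5 x 10^5 cells/well with laminin drop; continuous dosing days 0–12, media plus treatment refreshed DIV 5, 9. AxIS adaptive spike detection; mean single-electrode burst duration, AUC over four recordings, negative direction vs DMSO.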

[5] = CCTE_Shafer_MEA_dev_interburst_interval_mean: CCTE's Neural Network Formation Assay for Mean Interburst Interval, Shafer Lab (AID 2284046);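 further: well-mean interburst interval of bursting electrodes as AUC over four recording days; curve fitted for decrease in interburst interval relative to DMSO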
Procedure, shortened: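 Primary rat cortical neurons on PEI-coated 48-well MEA plates (laminin added with cells at plating) (16 electrodes/well), exposed from plating day 0 with renewal at DIV 5 and 9. Mean inter-burst interval averaged over bursting electrodes, AUC across days 5, 7, 9, 12; DMSO baseline.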

[6] = CCTE_Shafer_MEA_dev_inter_network_spike_interval_mean: CCTE's Neural Network Formation Assay for Mean Inter-network Spike Interval, Shafer Lab (AID 2284047);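 on AC50: potency for a decrease in mean inter-network spike interval below DMSO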
Procedure, shortened: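 Mean time between consecutive network-spike peaks, recorded extracellularly (adaptive spike detection) on DIV 5, 7, 9 and 12, summarized as trapezoidal AUC. Rat cortical cultures on MEAs dosed continuously days 0–12, re-dosed at feeds; loss-of-signal fit relative to DMSO.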

[7] = CCTE_Shafer_MEA_dev_network_spike_number: CCTE's Neural Network Formation Assay for Number of Network Spikes, Shafer Lab (AID 2284048);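 further: synchronized bursts across electrodes counted on days 5 7 9 12 and integrated as AUC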
Procedure, shortened: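 Rat cortical primary cultures on 48-well MEA (16 electrodes/well); continuous exposure DIV 0–12, full medium and treatment exchange DIV 5, 9. Readout: network spike count, AxIS adaptive detection, recordings DIV 5/7/9/12 collapsed to AUC; loss-of-signal fit, DMSO baseline.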

[8] = CCTE_Shafer_MEA_dev_network_spike_peak: CCTE's Neural Network Formation Assay for Mean Number of Electrodes in Network Spike, Shafer Lab (AID 2284049)
Procedure, shortened: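 Network-spike peak electrode count from recordings on days 5, 7, 9 and 12 was combined as trapezoidal area under the curve. Rat cortical cultures were treated continuously from plating, with compound renewed at each feed (DIV 5, 9); fits versus DMSO.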

[9] = CCTE_Shafer_MEA_dev_spike_duration_mean: CCTE's Neural Network Formation Assay for Mean Spike Duration, Shafer Lab (AID 2284051);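 further: mean network spike duration pooled as area under curve over DIV 5 to 12 recordings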
Procedure, shortened: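 Spontaneous activity was recorded on days 5, 7, 9 and 12 from rat cortical cultures grown on microelectrode arrays and dosed continuously from day 0, with media and compound renewed after the DIV 5 and 9 recordings. Network-spike duration was collapsed by area under the curve.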

[10] = CCTE_Shafer_MEA_dev_network_spike_duration_std: CCTE's Neural Network Formation Assay for Standard Deviation of Network Spike Duration, Shafer Lab (AID 2284052);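 further: hits are decreases in network spike duration SD versus DMSO vehicle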
Procedure, shortened: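 Network spike duration variability was collapsed across recordings on days 5, 7, 9 and 12 by trapezoidal area-under-curve and fitted downward against DMSO. Cultures were rat cortical neurons on PEI-coated MEA plates, dosed continuously from plating, refed with compound DIV 5/9.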

[11] = CCTE_Shafer_MEA_dev_per_network_spike_spike_percent: CCTE's Neural Network Formation Assay for Percent of Spikes in a Network Spike, Shafer Lab (AID 2284054)
Procedure, shortened: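 Read-out: percent of spikes falling in a 0.05 s window at network-spike peak, from spontaneous MEA recordings on days 5, 7, 9 and 12; trapezoidal AUC; loss of signal versus DMSO. Rat cortical cultures, compound present throughout.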

[12] = CCTE_Shafer_MEA_dev_AB: CCTE's Alamar Blue Assay for Cytotoxicity in the Neural Network Formation Assay, Shafer Lab (AID 2284083; active means hit-call score of the fitted dose curve at least 0.9, where 1 is the maximum;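 further: resazurin reduction fluorescence as viability of cultured neurons; twelve days of exposure from plating with re-dosing on DIV 5 and 9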)
Procedure, shortened: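 Resazurin fluorescence, relative to DMSO, gauges viability after twelve days of exposure that began at plating of rat cortical neurons (1.5 x 10^5 cells/well, 48-well MEA); treatment renewed with full medium exchange on DIV 5 and 9.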

[13] = CCTE_Shafer_MEA_dev_mutual_information_norm: CCTE's Neural Network Formation Assay for Mutual Information Normalization, Shafer Lab (AID 2284091)
Procedure, shortened: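 Neurons from rat cortex were seeded at 1.5 x 10^5 cells/well onto PEI-coated MEAs in a laminin drop, then exposed to compound from day 0 for twelve days. Network recordings on four days gave mutual information, summarised by AUC relative to DMSO.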

[14] = CCTE_Shafer_MEA_dev_bursting_electrodes_number: CCTE's Neural Network Formation Assay for Number of Bursting Electrodes, Shafer Lab (AID 2284043; active means hit-call score of the fitted dose curve at least 0.9, where 1 is the maximum;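 on AC50: potency is for loss of bursting electrodes relative to DMSO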)
Procedure, shortened: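 Rat cortical primary neurons, 48-well MEA, 16 electrodes/well; dosing DIV 0–12, re-dosed with full media change DIV 5, 9. Recordings DIV 5/7/9/12, AxIS adaptive spike detector; bursting electrode = ≥1 burst/2 min. AUC across days; loss of signal vs DMSO.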

[15] = molecular target: Estrogen receptor (Homo sapiens) (UniProt P03372); test: CCTE_Deisenroth_AIME_384WELL_LUC_Shift: CCTE's 384-well Estrogen Receptor Transactivation Assay with AIME metabolic competence data shift (ERTA luciferase; difference in metabolism positive and negative), Deisenroth Lab (AID 2284041);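 further: shift is response with S9 minus without S9 so positive means metabolism raised ER signal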
Estrogen receptor (Homo sapiens), sequence (P03372 whole entry, looked up): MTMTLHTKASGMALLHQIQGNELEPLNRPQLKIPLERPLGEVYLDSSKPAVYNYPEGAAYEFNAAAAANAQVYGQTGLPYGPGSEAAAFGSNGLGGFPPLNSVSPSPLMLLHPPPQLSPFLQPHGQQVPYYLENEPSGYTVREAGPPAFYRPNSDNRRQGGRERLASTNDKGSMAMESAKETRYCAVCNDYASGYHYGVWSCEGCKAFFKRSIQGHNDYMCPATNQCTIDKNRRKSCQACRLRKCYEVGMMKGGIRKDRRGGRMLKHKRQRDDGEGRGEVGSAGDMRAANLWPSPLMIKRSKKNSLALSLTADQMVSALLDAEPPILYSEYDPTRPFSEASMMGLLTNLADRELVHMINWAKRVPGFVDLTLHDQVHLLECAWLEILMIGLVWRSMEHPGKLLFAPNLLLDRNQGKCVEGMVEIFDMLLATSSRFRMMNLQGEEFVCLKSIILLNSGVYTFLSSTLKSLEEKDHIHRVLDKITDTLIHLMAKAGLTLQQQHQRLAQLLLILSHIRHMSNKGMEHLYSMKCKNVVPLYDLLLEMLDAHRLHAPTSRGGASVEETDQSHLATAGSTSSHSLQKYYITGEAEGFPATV
Procedure, shortened: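 Chemicals (0.002–200 uM, 10 points) pre-incubated 2 h with alginate-encapsulated induced male Sprague Dawley rat liver S9 or S9-free, then medium applied 24 h to VM7Luc4E2 cells; luciferase. Endpoint is per-concentration difference, S9-positive minus negative.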

[16] = UKN5_HCS_SBAD2_cell_viability: Viability Assessment in the University of Konstanz (UKN) Leist Lab Neurite Outgrowth Assay in human iPSC-derived immature Dorsal Root Ganglia Neurons (UKN5) (AID 2284056)
Procedure, shortened: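 iPSC-derived immature peripheral neurons (SBAD2) seeded on Matrigel with CHIR99021, SU5402 and DAPT, dosed 1 h later for 24 h. Viability from Hoechst H-33342 and calcein-AM live staining, high-content imaging; bidirectional fit versus DMSO.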

[17] = UKN5_HCS_SBAD2_neurite_outgrowth: University of Konstanz (UKN) Leist Lab Neurite Outgrowth Assay in human iPSC-derived immature Dorsal Root Ganglia Neurons (UKN5) (AID 2284070); conditions: actives raise or lower the signal
Procedure, shortened: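 Cryopreserved SBAD2 peripheral neurons were seeded at 100.000 cells/cm2 in N2-S/KSR medium containing CHIR99021, SU5402 and DAPT, then exposed to compounds for 24 h. Neurite area from calcein-AM high-content imaging was fitted bidirectionally against DMSO.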

DIO2 (gene 1734) = test: CCTE_GLTED_hDIO2: CCTE's human Deiodinase 2 (DIO2) Inhibition Assay, Great Lakes Toxicology and Ecology Division (GLTED) Lab (AID 2284050; active means hit-call score of the fitted dose curve at least 0.9, where 1 is the maximum)
Procedure, shortened: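 Readout: absorbance from Sandell-Kolthoff detection of free iodide released by human DIO2 during a 3 h incubation with chemical. Cell-free format, n=3; activity fitted relative to DMSO negative control.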

DIO3 (gene 1735) = test: CCTE_GLTED_hDIO3: CCTE's human Deiodinase 3 (DIO3) Inhibition Assay, Great Lakes Toxicology and Ecology Division (GLTED) Lab (AID 2284055; active means hit-call score of the fitted dose curve at least 0.9, where 1 is the maximum;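 further: potency is for inhibition seen as loss of released iodide signal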)
Procedure, shortened: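 hDIO3 (adenovirus-expressed) + test chemical, 3 h incubation; free iodide quantified by Sandell-Kolthoff reaction, absorbance read-out. DMSO negative control, n=3.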

Measured: AC50

O=S(=O)(O)c1ccc(N=Nc2c(O)ccc3cc(S(=O)(=O)O)ccc23)cc1
inactive: [1]

OC(Cn1cncn1)(Cn1cncn1)c1ccc(F)cc1F
active: [6] 3.83 µM
not listed: [1] | [14] | [15] | [16] | [17] | DIO2 (gene 1734) | DIO3 (gene 1735)
inactive: all other assays above

OC(O)(C(F)C(O)(O)C(F)(F)F)C(F)(F)F
not listed: [1] | [15] | [16] | [17] | DIO2 (gene 1734) | DIO3 (gene 1735)
inactive: all other assays above

Cc1ncc([C@@H](CCCCCCc2ccc3c(n2)NCCC3)CC(=O)O)cn1
inactive: [1]

CCCCCCCC/C=C\CCCCCCCC(=O)OC[C@@H](O)[C@H]1OC[C@H](O)[C@H]1O
inactive: [1]

c1ccc(C(O[C@@H]2CCCN(CCc3ccc4c(c3)OCO4)C2)c2ccccc2)cc1
inactive: [15] | [1]

CCOc1ccc2[nH]cc(C(=O)NCc3ccccc3)c(=O)c2n1
active: [14] 0.804 µM
not listed: [1] | [16] | [17] | DIO2 (gene 1734) | DIO3 (gene 1735)
inactive: all other assays above

CCCC(CCC)C(=O)O
active: [11] 488 µM | [16] 5000 µM | [17] 5000 µM
not listed: [1] | [6] | [15] | DIO2 (gene 1734) | DIO3 (gene 1735)
inactive: all other assays above

NCC(F)(F)C(F)(F)C(F)(F)C(F)(F)F
not listed: [1] | [15] | [16] | [17] | DIO2 (gene 1734) | DIO3 (gene 1735)
inactive: all other assays above

Cn1c(=O)c2[nH]cnc2n(C)c1=O
inactive: [1]

COc1cc(C(C)C)c2c(c1)S(=O)(=O)N(COc1cc(=O)n3cccc(OCCN4CCCCC4)c3n1)C2=O
inactive: [1]
active: DIO2 (gene 1734) 11.7 µM | DIO3 (gene 1735) 4.67 µM
